Measured values: PubChem BioAssay (NCATS)
Results filed as inconclusive are left out. Calls of active or inactive are those of the source. Unless noted, calls follow the shape of the full dose curve.

Tests used:
[1] = Primary qHTS for inhibitors of SARS-S pseudo-typed particle cell entry (AID 1479145); also: nearly all actives have a fitted effect of over 45% in size; also: potency is read from the fitted curve at half-maximal effect
[2] = Primary qHTS for Huh7 cytotoxicity: counterscreen for inhibitors of MERS-S pseudotyped particle cell entry (AID 1479147)
[3] = Primary qHTS for inhibitors of MERS-S pseudo-typed particle cell entry (AID 1479149); also: nearly all actives have a fitted effect of over 60% in size
[4] = Primary qHTS for Vero E6 cytotoxicity: counterscreen for inhibitors of SARS-S pseudo-typed particle cell entry (AID 1479150)
[5] = target: Protein phosphatase 1D (Homo sapiens) (UniProt O15297); assay: RapidFire Mass Spectrometry qHTS Assay for Modulators of WT P53-Induced Phosphatase 1 (WIP1) (AID 1347424; active = well fitted curve in the direction sought with a large enough effect; an effect the other way counts as inactive or inconclusive;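 also: amount of dephosphorylated VEPPL-S-QETFS peptide product formed by WIP1; potency is read from the fitted curve at half-maximal effect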)
Sequence of Protein phosphatase 1D (Homo sapiens) (O15297 whole entry, looked up): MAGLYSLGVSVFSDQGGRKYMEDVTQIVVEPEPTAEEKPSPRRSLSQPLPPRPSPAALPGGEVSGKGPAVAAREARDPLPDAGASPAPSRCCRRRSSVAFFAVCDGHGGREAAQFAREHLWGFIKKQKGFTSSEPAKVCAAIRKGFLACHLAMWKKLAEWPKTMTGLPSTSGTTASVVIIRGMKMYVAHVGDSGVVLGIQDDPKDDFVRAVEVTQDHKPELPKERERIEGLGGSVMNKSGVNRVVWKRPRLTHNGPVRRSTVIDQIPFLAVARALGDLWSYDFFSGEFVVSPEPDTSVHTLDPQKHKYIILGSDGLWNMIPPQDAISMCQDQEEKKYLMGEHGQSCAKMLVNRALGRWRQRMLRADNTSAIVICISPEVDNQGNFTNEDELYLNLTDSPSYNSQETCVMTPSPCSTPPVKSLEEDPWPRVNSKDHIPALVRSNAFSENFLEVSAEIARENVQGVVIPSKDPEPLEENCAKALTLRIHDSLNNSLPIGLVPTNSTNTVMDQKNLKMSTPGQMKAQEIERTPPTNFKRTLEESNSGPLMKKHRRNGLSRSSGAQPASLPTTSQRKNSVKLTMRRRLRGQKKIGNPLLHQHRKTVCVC
Method in brief: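 10 nM WIP1 + cpd, 1 h RT; + 2 uM VEPPL-pS-QETFS, 5 min RT; stop 0.5% formic acid; labelled product standard 1 uM; RapidFire MS. Buffer 50 mM Tris pH 7.5, 30 mM MgCl2, 1 mM TCEP.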

[6] = Primary qHTS for inhibitors of La Crosse Virus (LACV) - induced cell death in SH-SY5Y cells (AID 1508616; active = well fitted curve in the direction sought with a large enough effect; an effect the other way counts as inactive or inconclusive;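 also: top concentration of the series differs between compounds; higher means more rescue of cells from virus-induced death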)
Method in brief: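 Luminescent ATP readout (ATPLite 1step, 5 min room temperature) measured rescue from LACV-induced death after 6 days of infection at 0.01 MOI; normalized to infected DMSO wells and uninfected DMSO wells.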

[7] = target: Calcium and integrin-binding protein 1 (Homo sapiens) (UniProt Q99828); assay: Primary qHTS for Identification of Calcium Integrin Binding Protein 1 (CIB1) Competitor (AID 1508620; active = well fitted curve in the direction sought with a large enough effect; an effect the other way counts as inactive or inconclusive;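 also: GST tagged CIB1 binding a fluorescein labelled alphaIIb integrin peptide tracer; top concentration of the series differs between compounds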)
Sequence of Calcium and integrin-binding protein 1 (Homo sapiens) (Q99828 whole entry, looked up): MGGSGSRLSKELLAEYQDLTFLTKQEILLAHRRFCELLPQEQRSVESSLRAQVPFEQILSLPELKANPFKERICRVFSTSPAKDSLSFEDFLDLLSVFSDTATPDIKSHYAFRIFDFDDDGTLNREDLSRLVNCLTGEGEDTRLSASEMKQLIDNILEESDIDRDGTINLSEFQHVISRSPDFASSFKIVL
Method in brief: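 CIB1-GST (1 uM final) and compound incubated 15 min at room temperature before adding FITC-alphaIIb peptide tracer (100 nM final). Competition for binding read by fluorescence polarization (ex 480, em 540) after another 15 min at room temperature.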

[8] = Primary qHTS for small molecule stabilizers of the endoplasmic reticulum resident proteome: Secreted ER Calcium Modulated Protein (SERCaMP) assay (AID 1508630; active = well fitted curve in the direction sought with a large enough effect; an effect the other way counts as inactive or inconclusive)
Method in brief: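 GLuc-SERCaMP-expressing SH-SY5Y cells, pretreated 16 h with compound, are challenged with thapsigargin to empty ER calcium stores; after 4 h, coelenterazine is added directly to the medium and luminescence is imaged.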

Measured: Potency

Nc1c(I)cc(I)c(C(=O)N(CCC(=O)O)c2ccccc2)c1I
inactive: [1] | [2] | [3] | [4]

O=C(NCC1CCCCN1)c1cc(OCC(F)(F)F)ccc1OCC(F)(F)F (centres undefined)
inactive: [1] | [2] | [3] | [4]

COc1ccccc1OCC(O)CO (centres undefined)
inactive: [1] | [2] | [3] | [4]

c1ccc2c(CC3=NCCN3)cccc2c1
inactive: [1] | [2] | [3] | [4]

CCCC(O)C(CC)CO (centres undefined)
inactive: [1] | [2] | [3] | [4]

CC(C)(C)NC[C@H](O)COc1nsnc1N1CCOCC1
inactive: [1] | [2] | [3] | [4]

NCC(=O)CCC(=O)O
inactive: [1] | [2] | [3] | [4]

S=c1nc[nH]c2nc[nH]c12
inactive: [1] | [2] | [3] | [4]

COc1cnc(NS(=O)(=O)c2ccc(N)cc2)nc1
inactive: [1] | [2] | [3] | [4]

O=C(CCOCCOCCOCCOCCC(=O)Nc1c(I)cc(I)c(C(=O)O)c1I)Nc1c(I)cc(I)c(C(=O)O)c1I
inactive: [1] | [2] | [3] | [4]

COc1ccnc(CS(=O)c2nc3ccc(OC(F)F)cc3[nH]2)c1OC (centres undefined)
inactive: [1] | [2] | [3] | [4]

Cc1ccsc1/C=C/C1=NCCCN1C
inactive: [1] | [2] | [3] | [4]

O=C(O)c1cc(O)c(O)c(O)c1
inactive: [1] | [2] | [3] | [4]

Cc1cc(O)c2c(O)c3c(O)cccc3cc2c1
inactive: [1] | [2] | [3] | [4]

C[N+]1(C)CCCC(OC(=O)C(O)(c2ccccc2)c2ccccc2)C1 (centres undefined)
inactive: [1] | [2] | [3] | [4]

CC(C)C(=O)c1c(C(C)C)nn2ccccc12
inactive: [1] | [2] | [3] | [4]

CC(C)(C)NCC(O)COc1cccc2c1C[C@H](O)[C@H](O)C2 (some centres undefined)
inactive: [1] | [2] | [3] | [4]

NS(=O)(=O)c1cc2c(cc1Cl)NC(CC1CCCC1)NS2(=O)=O (centres undefined)
inactive: [1] | [2] | [3] | [4]

NS(=O)(=O)c1ccc(Cl)c(S(N)(=O)=O)c1
inactive: [1] | [2] | [3] | [4]

CC[C@@]1(O)C(=O)OCc2c1cc1n(c2=O)Cc2c-1nc1ccccc1c2/C=N/OC(C)(C)C
inactive: [1] | [2] | [3]

Cc1cnc(NC(=O)C2=C(O)c3ccccc3S(=O)(=O)N2C)s1
inactive: [1] | [2] | [3]

CC(C)(CO)[C@@H](O)C(=O)NCCCO
inactive: [1] | [2] | [3] | [4]

COc1cc(/C=C/C(=O)O[C@H]2CC[C@]34C[C@]35CC[C@]3(C)[C@@H]([C@H](C)CCC=C(C)C)CC[C@@]3(C)[C@@H]5CC[C@H]4C2(C)C)ccc1O
inactive: [1] | [2] | [3] | [4]

COCCCN1CCC(NC(=O)c2cc(Cl)c(N)c3c2OCC3)CC1
inactive: [1] | [2] | [3] | [4]

CC(C)=CCC/C(C)=C/CC/C(C)=C/CCC(=O)OC/C=C(\C)CCC=C(C)C
inactive: [1] | [2] | [3]

COc1cccc2c1C(=O)c1c(O)c3c(c(O)c1C2=O)C[C@@](O)(C(=O)CO)C[C@@H]3O[C@H]1C[C@H](N)[C@@H](O)[C@H](C)O1
active: [1] 10 µM

CC(=O)NS(=O)(=O)c1ccc(N)cc1
inactive: [1] | [2] | [3] | [4]

CO[C@@]1(NC(=O)CSCC#N)C(=O)N2C(C(=O)O)=C(CSc3nnnn3C)CS[C@@H]21
inactive: [1] | [2] | [3] | [4]

O=C(Nc1ccc(Br)cc1)c1cc(Br)cc(Br)c1O
active: [5] 3.16 µM
inactive: [6] | [7] | [8]

CC(=O)OCC(=O)[C@@]1(OC(C)=O)[C@@H](C)C[C@H]2[C@@H]3C[C@H](F)C4=CC(=O)C=C[C@]4(C)[C@@]3(F)[C@@H](O)C[C@@]21C
inactive: [1] | [2] | [3] | [4]

COc1ccc(C2C(=O)c3ccccc3C2=O)cc1
inactive: [1] | [2] | [3] | [4]

O=c1[nH]cnc2[nH]ncc12
inactive: [1] | [2] | [3] | [4]

CCOC(=O)c1ccc(O)cc1
inactive: [1] | [2] | [3] | [4]

CCOC(=O)/C=C(C)/C=C/C=C(C)/C=C/c1c(C)cc(OC)c(C)c1C
inactive: [1] | [2] | [3] | [4]

NC(=O)NC1N=C([O][Al])NC1=O (centres undefined)
inactive: [1] | [2] | [3] | [4]
